Assay [1] can be described thus: antimalarial activity against Dd2 strain (AID 2302;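 active = growth inhibition above 50% at the single 2 µM test dose, taken to imply half-maximal potency below 2 µM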;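 note: 0% = DMSO untreated growth and 100% = chloroquine plus artemisinin killed control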). The conditions noted are these: P. falciparum Dd2 in RBCs, LDH growth readout, 72 h; at 2 µM; stronger effect = higher value.
A short description of assay [2]: human hepatoma cell viability loss – ATP luminescence, cytotoxicity control for P. falciparum antimalarial project, primary screen (AID 2303;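 active = inhibition above 50%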;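 note: 0% = DMSO wells and 100% = digitonin-killed cells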). The note with it: HepG2 viability, 24-48 h, at 10 µM, stronger effect = higher value.
The target of assay [3] is L-lactate dehydrogenase (Plasmodium falciparum (isolate CDC / Honduras)) (UniProt Q27743). The experiment in a line: PfLDH activity inhibition – cell lysate, 3D7 strain, counter-screen for P. falciparum growth inhibition project (AID 2304).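 Note: 0% = vehicle and 100% = reference inhibitor.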 The note with it: P. falciparum 3D7 crude extract, LDH APAD/NBT absorbance; at 2 µM; stronger effect = higher value. In general terms: The purpose of a counterscreen is to sort out artefacts and off-target activity.

The nature of assay [4]: inhibition of 3D7 malaria parasite growth – strain 3D7 (AID 2306).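 Note: 0% = DMSO wells and 100% = chloroquine plus artemisinin control wells.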 The conditions noted are these: P. falciparum 3D7 erythrocytic growth, LDH absorbance, 72 h; at 2 µM; stronger effect = higher value.
Assay [5] has as its target Calcium-dependent protein kinase 1 (Plasmodium falciparum (isolate 3D7)) (UniProt P62344). The experiment in a line: PfCDPK1 kinase inhibitors, biochemical, TCAMS library (AID 1159585; cut-off not given, nearly all actives have IC50 up to about 0.98 µM;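 note: inhibitors leave more ATP so luminescence rises with inhibition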). The conditions noted are these: recombinant PfCDPK1, Kinase-Glo ATP depletion luminescence.
The target of assay [6] is Plasmodium falciparum protein kinase 6 (PK6, PF3D7_1337100) (UniProt Q8IDW1). The experiment in a line: PfPK6 kinase inhibitors, biochemical, TCAMS library (AID 1159586). The conditions noted are these: recombinant PfPK6, Kinase-Glo ATP depletion luminescence. (Kinase-Glo reads ATP consumption through a luciferase reaction.)
The target of assay [7] is Protein kinase 7 (PK7), Plasmodium falciparum 3D7 (PF3D7_0213400) (UniProt Q7YTF7). The experiment in a line: inhibition of Plasmodium PK7 catalytic activity – biochemical, TCAMS antimalarial set, Kinase-Glo luminescence (AID 1159587). The conditions noted are these: recombinant PfPK7, Kinase-Glo ATP depletion luminescence.
In assay [8] the target is Calcium-dependent protein kinase 4 (Plasmodium falciparum (isolate 3D7)) (UniProt Q8IBS5). The assay can be described thus: PfCDPK4 kinase inhibitors, biochemical, TCAMS library (AID 1159588; cut-off not given, nearly all actives have IC50 up to about 0.91 µM). The note with it: recombinant PfCDPK4, Kinase-Glo ATP depletion luminescence.

Values without a mark were called inactive. For some of these results: Results with a measured potency or affinity are listed apart. Activity calls are given as the source filed them. Unless noted, the rule behind the calls is not given here.

Chain of L-lactate dehydrogenase (Plasmodium falciparum (isolate CDC / Honduras)) (Q27743 whole entry, looked up): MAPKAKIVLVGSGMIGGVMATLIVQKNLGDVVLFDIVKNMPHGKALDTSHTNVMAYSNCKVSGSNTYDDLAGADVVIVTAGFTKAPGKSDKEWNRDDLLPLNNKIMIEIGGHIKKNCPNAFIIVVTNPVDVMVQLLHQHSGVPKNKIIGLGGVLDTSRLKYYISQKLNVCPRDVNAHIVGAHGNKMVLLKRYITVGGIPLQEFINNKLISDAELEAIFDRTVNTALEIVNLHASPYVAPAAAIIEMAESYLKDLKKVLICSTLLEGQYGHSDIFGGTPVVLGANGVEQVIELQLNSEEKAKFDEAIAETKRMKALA
Chain of Calcium-dependent protein kinase 4 (Plasmodium falciparum (isolate 3D7)) (Q8IBS5 whole entry, looked up): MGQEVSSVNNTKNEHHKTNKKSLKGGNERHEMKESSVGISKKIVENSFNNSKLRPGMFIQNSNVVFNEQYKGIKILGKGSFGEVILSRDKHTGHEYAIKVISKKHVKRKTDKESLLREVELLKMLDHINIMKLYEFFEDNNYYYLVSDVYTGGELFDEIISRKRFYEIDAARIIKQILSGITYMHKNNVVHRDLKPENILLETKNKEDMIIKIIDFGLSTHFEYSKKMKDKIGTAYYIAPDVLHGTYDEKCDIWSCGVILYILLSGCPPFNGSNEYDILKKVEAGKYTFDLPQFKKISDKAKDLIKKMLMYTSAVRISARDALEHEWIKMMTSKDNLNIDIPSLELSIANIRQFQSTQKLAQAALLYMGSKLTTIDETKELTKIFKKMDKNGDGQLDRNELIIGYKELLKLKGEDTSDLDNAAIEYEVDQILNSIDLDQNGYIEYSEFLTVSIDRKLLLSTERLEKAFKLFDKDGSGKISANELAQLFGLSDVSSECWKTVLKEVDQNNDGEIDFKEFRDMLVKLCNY
Chain of Plasmodium falciparum protein kinase 6 (PK6, PF3D7_1337100) (Q8IDW1 1-305): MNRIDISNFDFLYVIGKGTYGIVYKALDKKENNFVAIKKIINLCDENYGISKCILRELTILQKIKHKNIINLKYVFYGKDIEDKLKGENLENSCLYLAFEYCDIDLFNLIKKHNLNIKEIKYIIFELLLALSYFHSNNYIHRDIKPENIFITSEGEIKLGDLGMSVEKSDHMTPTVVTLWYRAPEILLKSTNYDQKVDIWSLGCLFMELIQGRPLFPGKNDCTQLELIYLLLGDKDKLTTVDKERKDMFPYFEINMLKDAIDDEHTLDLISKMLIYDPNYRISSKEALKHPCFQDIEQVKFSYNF
Chain of Protein kinase 7 (PK7), Plasmodium falciparum 3D7 (PF3D7_0213400) (Q7YTF7 1-343): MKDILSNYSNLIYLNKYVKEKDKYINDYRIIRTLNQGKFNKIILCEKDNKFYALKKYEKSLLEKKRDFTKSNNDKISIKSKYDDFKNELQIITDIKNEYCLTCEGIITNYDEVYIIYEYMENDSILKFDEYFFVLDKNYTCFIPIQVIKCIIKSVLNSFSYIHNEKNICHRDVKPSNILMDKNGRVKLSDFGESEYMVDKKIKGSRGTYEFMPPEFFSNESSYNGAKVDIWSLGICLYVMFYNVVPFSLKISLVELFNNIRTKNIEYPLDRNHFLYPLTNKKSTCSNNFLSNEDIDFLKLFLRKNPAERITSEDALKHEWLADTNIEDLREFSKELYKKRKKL
Chain of Calcium-dependent protein kinase 1 (Plasmodium falciparum (isolate 3D7)) (P62344 whole entry, looked up): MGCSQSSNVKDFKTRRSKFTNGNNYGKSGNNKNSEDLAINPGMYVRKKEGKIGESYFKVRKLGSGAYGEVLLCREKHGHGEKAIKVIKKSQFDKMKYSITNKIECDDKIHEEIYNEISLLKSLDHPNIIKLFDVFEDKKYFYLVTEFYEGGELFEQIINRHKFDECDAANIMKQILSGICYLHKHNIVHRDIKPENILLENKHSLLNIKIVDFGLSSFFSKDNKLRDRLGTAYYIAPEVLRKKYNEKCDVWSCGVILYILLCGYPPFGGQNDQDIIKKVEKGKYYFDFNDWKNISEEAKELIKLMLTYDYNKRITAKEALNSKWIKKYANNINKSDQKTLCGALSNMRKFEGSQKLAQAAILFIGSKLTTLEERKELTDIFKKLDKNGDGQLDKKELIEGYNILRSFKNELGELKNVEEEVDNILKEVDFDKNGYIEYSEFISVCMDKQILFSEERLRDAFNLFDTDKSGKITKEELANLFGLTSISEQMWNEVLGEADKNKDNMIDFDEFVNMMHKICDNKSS

As to `FC(F)(F)c1ccc2nc(-c3ccc(-c4ccc(CNCCc5ccncc5)cc4)cc3)[nH]c2c1`, the growth inhibition in assay [1] and in assay [4] was 100% (active) in each case. For the same molecule, the inhibition in assay [2] was 26%; in assay [3] it was 6%. The outcome in assay [5], in assay [6], in assay [7] and in assay [8] was inactive.

Turning to `Cc1nc(N)nc(N)c1-c1cc(Cl)c(N)c(Cl)c1`, the growth inhibition in assay [1] was 2%; in assay [4] it was 94% (active). For the same molecule, the inhibition in assay [2] was 62% (active); in assay [3], 6%. Also, the result in assay [5], in assay [6], in assay [7] and in assay [8] was inactive.

Turning to `Cc1cc(N[C@@H](Cc2ccccc2)C(=O)Nc2ccccc2)nc(NCCc2ccc(F)cc2)n1`, the results for the growth inhibition in assay [1] and in assay [4] were 81% (active) and 96% (active), respectively. The inhibition is 26% in assay [2] and 0% in assay [3]. For the same molecule, the result in assay [5], in assay [6], in assay [7] and in assay [8] was inactive.

In the case of `O=C(Oc1ccc(Cl)cc1C(=O)Nc1ccc([N+](=O)[O-])cc1Cl)c1ccccc1`, the growth inhibition in assay [1] was 19%; in assay [4], 97% (active). The inhibition in assay [2] is 88% (active); in assay [3] it was 3%. In addition, the outcome in assay [5], in assay [6], in assay [7] and in assay [8] was inactive.

On to `CCOC(=O)Cc1nc(N)c(C(=O)OCC)[nH]1`, for which the growth inhibition in assay [1] was 24%; in assay [4], 94% (active). The inhibition is 2% in assay [2] and -1% in assay [3]. For the same molecule, the outcome in assay [5], in assay [6], in assay [7] and in assay [8] was inactive.

On to `O=C(/C=C/c1ccc(C(F)(F)F)cc1)NCCCCCN1CCN(C(=O)Nc2ccc(Cl)c(Cl)c2)CC1`, for which the growth inhibition is -4% in assay [1] and 95% (active) in assay [4]. In addition, the inhibition in assay [2] is 37%; in assay [3], 5%. In addition, the result in assay [5], in assay [6], in assay [7] and in assay [8] was inactive.

As to `Cc1cc(N[C@@H](Cc2ccccc2)C(=O)NCCc2ccccc2)nc(NCCc2cccs2)n1`, the growth inhibition in assay [1] is 84% (active); in assay [4] it was 99% (active). Also, the results for the inhibition in assay [2] and in assay [3] were 12% and 4%, respectively. The result in assay [5], in assay [6], in assay [7] and in assay [8] was inactive.

On to `N=c1ccn(CC(=NO)c2ccc(Cl)c(Cl)c2)cc1`, for which the figures for the growth inhibition in assay [1] and in assay [4] were 81% (active) and 87% (active), respectively. For the same molecule, the values for the inhibition in assay [2] and in assay [3] were 23% and -2%, respectively. Moreover, the result in assay [5], in assay [6], in assay [7] and in assay [8] was inactive.

Turning to `O=S(=O)(Nc1cccc(CCN2CCC(N3CCCCC3)CC2)c1)c1cccc2ccccc12`, the figures for the growth inhibition in assay [1] and in assay [4] were 63% (active) and 99% (active), respectively. Also, the inhibition was 23% in assay [2] and 2% in assay [3]. In addition, the result in assay [5], in assay [6], in assay [7] and in assay [8] was inactive.

For the molecule `OCCCCCCNc1nc(NCc2ccccc2-c2ccc(C(F)(F)F)cc2)nc(N2CCNCC2)n1`, the growth inhibition was 16% in assay [1] and 89% (active) in assay [4]. For the same molecule, the inhibition is 13% in assay [2] and 2% in assay [3]. The outcome in assay [5], in assay [6], in assay [7] and in assay [8] was inactive.

For the molecule `O=C(Nc1ccc(Cl)cc1)Nc1cccc(CCNCc2ccccc2)c1`, the growth inhibition was 12% in assay [1] and 101% (active) in assay [4]. The figures for the inhibition in assay [2] and in assay [3] were 16% and 6%, respectively. Also, the outcome in assay [5], in assay [6], in assay [7] and in assay [8] was inactive.

`CCc1ccccc1OCCCON1C(N)=NC(N)=NC1(C)C`: the growth inhibition is 97% (active) in assay [1] and 95% (active) in assay [4]. Further, the inhibition in assay [2] was 77% (active); in assay [3], -2%. Besides, the result in assay [5], in assay [6], in assay [7] and in assay [8] was inactive.

Take `COc1ccc(C2C(C(=O)Nc3ccc(C)c(F)c3)c3cc(OC)c(OC)cc3C(=O)N2C)cc1` (stereo not given): the growth inhibition in assay [1] is 26%; in assay [4], 81% (active). For the same molecule, the inhibition is 6% in assay [2] and -2% in assay [3]. Moreover, the outcome in assay [5], in assay [6], in assay [7] and in assay [8] was inactive.

For `C#CCOc1ccccc1CN1CCC(N2CCc3cc(NC(=O)c4cc(C)on4)ccc32)C1` (stereo not given), the values for the growth inhibition in assay [1] and in assay [4] were 94% (active) and 95% (active), respectively. For the same molecule, the inhibition was 16% in assay [2] and -2% in assay [3]. Besides, the result in assay [5], in assay [6], in assay [7] and in assay [8] was inactive.

Regarding `O=C(Nc1ccc(Cn2ncc(N3CCCNCC3)c(Cl)c2=O)cc1)Nc1cccc(Oc2ccccc2)c1`, the growth inhibition in assay [1] was 41%; in assay [4] it was 81% (active). Also, the results for the inhibition in assay [2] and in assay [3] were 8% and -5%, respectively. Moreover, the outcome in assay [5], in assay [6], in assay [7] and in assay [8] was inactive.

For `N#Cc1ccc(NC2(C(=O)N3CCN(c4cccc(Cl)c4)CC3)CC2)c2ccccc12`, the values for the growth inhibition in assay [1] and in assay [4] were 66% (active) and 94% (active), respectively. For the same molecule, the values for the inhibition in assay [2] and in assay [3] were -5% and 0%, respectively. The result in assay [5], in assay [6], in assay [7] and in assay [8] was inactive.

As for `Cc1cccc2[nH]c(-c3ccc(-c4ccc(NC(=O)NCc5cccc(F)c5)cc4)cc3)nc12`, the growth inhibition was 12% in assay [1] and 97% (active) in assay [4]. For the same molecule, the inhibition is 46% in assay [2] and 7% in assay [3]. The outcome in assay [5], in assay [6], in assay [7] and in assay [8] was inactive.

`COc1ccc(OC)c2c1CCN(CCN1CCC(C(=O)Nc3ccc(C(=O)Nc4ccc(Cl)cc4)cc3)CC1)C2`: the growth inhibition in assay [1] and in assay [4] was 100% (active) in each case. The figures for the inhibition in assay [2] and in assay [3] were 25% and -2%, respectively. Further, the outcome in assay [5], in assay [6], in assay [7] and in assay [8] was inactive.

On to `COc1ccc(F)cc1-c1ccccc1CNC(=O)CN(C)S(=O)(=O)c1cc(C)cc(Cl)c1C`, for which the growth inhibition in assay [1] was 73% (active); in assay [4], 92% (active). Further, the inhibition in assay [2] is -3%; in assay [3], -2%. Also, the result in assay [5], in assay [6], in assay [7] and in assay [8] was inactive.

Turning to `Fc1ccc2nc(-c3ccc(-c4ccc(CNCC5CCCO5)cc4)s3)[nH]c2c1` (stereo not given), the growth inhibition in assay [1] was 99% (active); in assay [4], 100% (active). In addition, the inhibition was 30% in assay [2] and -2% in assay [3]. For the same molecule, the outcome in assay [5], in assay [6], in assay [7] and in assay [8] was inactive.

Usually inhibition stands for the relative decrease from the control value, in per cent.

These data come from PubChem BioAssay.
